From PubChem BioAssay (EPA / NIEHS)
Active and inactive are the calls of the source. How the source made its calls: active means hit-call score of the fitted dose curve at least 0.9, where 1 is the maximum; inactive means score below 0.9.

What was measured:
[1] = ATG_GLI_CIS: Attagene CIS-FACTORIAL HepG2 Assay for human Zinc Finger Protein GLI1 (AID 2282945); conditions: HepG2, Attagene cis-factorial reporter mRNA, GLI element; actives raise or lower the signal
Procedure, shortened: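 Bidirectional curve fits relative to DMSO, using reporter mRNA levels from RT-PCR plus capillary electrophoresis. Cells were HepG2 transiently carrying cis-regulated reporter constructs, harvested 24 h after dosing.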

[2] = target: Bile acid receptor (Homo sapiens) (UniProt Q96RI1); assay: ATG_IR1_CIS: Attagene CIS-FACTORIAL HepG2 Assay for human Nuclear Receptor Subfamily 1 Group H Member 4 (NR1H4), IR1 submotif (AID 2282946); conditions: IR1 reporter transcription, actives raise or lower the signal
Procedure, shortened: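 HepG2 cells transiently transfected with multiplexed cis-element reporter units read endogenous transcription factor activity. After 24 h compound exposure, reporter mRNA was quantified by RT-PCR, fluorescent labelling, HpaI digestion and capillary electrophoresis; bidirectional fitting versus DMSO baseline.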

[3] = ATG_GRE_CIS: Attagene CIS-FACTORIAL HepG2 Assay for human Glucocorticoid Response Elements (GRE) (AID 2282947); conditions: HepG2 GRE cis-reporter, Attagene multiplex mRNA; actives raise or lower the signal
Procedure, shortened: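 Reporter transcripts read by RT-PCR with capillary electrophoresis fluorescence after a 24 h chemical exposure of HepG2 cells transiently transfected with multiple cis-element reporter units. Gain or loss fitted against DMSO.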

[4] = ATG_ISRE_CIS: Attagene CIS-FACTORIAL HepG2 Assay for human Interferon Regulatory Factor 1 (IRF1) binding to an Interferon-Stimulated Response Element (ISRE) (AID 2282948); conditions: HepG2 ISRE cis-reporter (Attagene), mRNA transcription readout; actives raise or lower the signal
Procedure, shortened: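 Read-out: fluorescent RT-PCR products resolved by capillary electrophoresis, reporting endogenous transcription factor activity via ISRE-driven reporter mRNA in transfected HepG2 cells dosed for 24 h; gain or loss fitted relative to DMSO.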

[5] = ATG_M_32_CIS: Attagene CIS-FACTORIAL HepG2 Assay for M32 Transcription Factor (Internal Marker) (AID 2282949); conditions: HepG2 Attagene cis-factorial M32 reporter, mRNA; actives raise or lower the signal;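 further: background control marker of the multiplexed CIS panel rather than a real target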
Procedure, shortened: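 HepG2 human liver cells transiently transfected with cis-promoter-driven multiple reporter transcription units, dosed 24 h. Reporter mRNA quantified by RT-PCR, FAM-labelled primer extension, HpaI digest and capillary electrophoresis; bidirectional fit versus DMSO baseline.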

[6] = ATG_M_06_CIS: Attagene CIS-FACTORIAL HepG2 Assay for M06 Transcription Factor (Internal Marker) (AID 2282950); conditions: HepG2 Attagene CIS-FACTORIAL M06 internal marker reporter; actives raise or lower the signal
Procedure, shortened: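 Serves as a background control readout. Transfected HepG2 exposed to compounds for 24 h, then reporter transcripts quantified by fluorescent RT-PCR and capillary electrophoresis. Both directions fitted against DMSO baseline.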

[7] = target: Hypoxia-inducible factor 1-alpha (Homo sapiens) (UniProt Q16665); assay: ATG_HIF1a_CIS: Attagene CIS-FACTORIAL HepG2 Assay for human Hypoxia Inducible Factor 1 (HIF1A) (AID 2282951); conditions: HepG2 Attagene cis-factorial HIF1a reporter transcription; actives raise or lower the signal
Procedure, shortened: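 Transient MRTU transfection of human HepG2 liver cells, 24 h compound treatment, then total RNA isolation, oligo(dT) reverse transcription, PCR amplification, fluorescent labelling and capillary electrophoresis of reporter fragments. Gain or loss relative to DMSO.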

[8] = target: Hepatocyte nuclear factor 6 (Homo sapiens) (UniProt Q9UBC0); assay: ATG_HNF6_CIS: Attagene CIS-FACTORIAL HepG2 Assay for human Hepatocyte Nuclear Factor 6 (HNF6) (AID 2282952); conditions: HepG2 Attagene cis-factorial HNF6 reporter transcription; actives raise or lower the signal
Procedure, shortened: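 Readout: fluorescent reporter-transcript fragments resolved by capillary electrophoresis after RT-PCR, reflecting endogenous factor activity in transfected HepG2. Exposure 24 h. Gain or loss of signal fitted bidirectionally against DMSO.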

[9] = target: Heat shock factor protein 1 (Homo sapiens) (UniProt Q00613); assay: ATG_HSE_CIS: Attagene CIS-FACTORIAL HepG2 Assay for human Heat Shock Transcription Factor 1 (HSE) (AID 2282953); conditions: HepG2 HSE cis-reporter, Attagene RNA transcription; actives raise or lower the signal
Procedure, shortened: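 Endogenous transcription factor activity in transiently transfected HepG2, read as reporter mRNA by RT-PCR with fluorescent capillary electrophoresis after 24 h. Gain or loss of signal fitted versus DMSO baseline.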

[10] = ATG_MRE_CIS: Attagene CIS-FACTORIAL HepG2 Assay for human Metal Responsive Element (MRE) (AID 2282954); conditions: HepG2 MRE cis-reporter transcription, Attagene multiplex; actives raise or lower the signal
Procedure, shortened: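 Endogenous MRE-dependent transcription read as reporter mRNA in transiently transfected human HepG2 cells at 24 h. RNA reverse-transcribed, PCR-amplified, labelled and resolved by capillary electrophoresis; gain or loss relative to DMSO.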

[11] = ATG_PBREM_CIS: Attagene CIS-FACTORIAL HepG2 Assay for human Phenobarbital-responsive Enhancer Module (PBREM) (AID 2282955); conditions: HepG2 PBREM cis-reporter, Attagene multiplexed transcription; actives raise or lower the signal
Procedure, shortened: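 Endogenous transcription factors in human liver HepG2 cells drive a PBREM cis-element reporter, whose transcript level after 24 h treatment is quantified by RT-PCR with capillary electrophoresis; activity fitted in both directions against DMSO.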

[12] = target: Paired box protein Pax-6 (Homo sapiens) (UniProt P26367); assay: ATG_Pax6_CIS: Attagene CIS-FACTORIAL HepG2 Assay for human Paired Box 6 (PAX6) (AID 2282956); conditions: HepG2 CIS-FACTORIAL PAX6 reporter transcription, RNA readout; actives raise or lower the signal
Procedure, shortened: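 Readout: reporter transcript fluorescence after RT-PCR and capillary electrophoresis. Cells: HepG2, transiently transfected with cis-regulated MRTUs. Exposure 24 h. Gain or loss of signal fitted bidirectionally relative to DMSO.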

[13] = ATG_PXRE_CIS: Attagene CIS-FACTORIAL HepG2 Assay for human Pregnane X Receptor Element (PXRE) (AID 2282957); conditions: HepG2 Attagene CIS-FACTORIAL PXRE reporter, mRNA; actives raise or lower the signal
Procedure, shortened: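 Read-out: fluorescence of reporter-specific RT-PCR products resolved by capillary electrophoresis, fitted bidirectionally relative to DMSO. Human HepG2 liver cells carried transfected cis-promoter reporter units and were exposed to chemicals for 24 h.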

[14] = ATG_RORE_CIS: Attagene CIS-FACTORIAL HepG2 Assay for human RAR-related Orphan Receptor Element (RORE) (AID 2282959); conditions: HepG2 Attagene cis-factorial RORE reporter, mRNA; actives raise or lower the signal
Procedure, shortened: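 Transient MRTU transfection of human HepG2 liver cells (FuGene 6); 24 h compound exposure; TriZol RNA, oligo(dT) RT, PCR, FAM labeling, HpaI cut, CE fragment analysis. DMSO = negative control/baseline.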

[15] = ATG_Sox_CIS: Attagene CIS-FACTORIAL HepG2 Assay for human SRY-box transcription factor (SOX) (AID 2282960); conditions: HepG2 Attagene cis-factorial SOX reporter, mRNA; actives raise or lower the signal
Procedure, shortened: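 Endogenous factor activity in human liver HepG2 cells carrying transfected cis-regulated reporter units. RNA taken 24 h post-dose, reverse-transcribed, PCR-amplified and sized by capillary electrophoresis. Gain or loss of signal fitted relative to DMSO.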

[16] = target: Transcription factor Sp1 (Homo sapiens) (UniProt P08047); assay: ATG_Sp1_CIS: Attagene CIS-FACTORIAL HepG2 Assay for human Specificity Protein 1 (Sp1) (AID 2282961); conditions: HepG2 Sp1 cis-reporter transcription, actives raise or lower the signal
Procedure, shortened: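 Transient MRTU-transfected HepG2, 24 h compound exposure. Total RNA → oligo(dT) RT → PCR of reporter → 6-FAM primer extension → HpaI digest → CE. Endpoint fitted both directions vs DMSO.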

[17] = ATG_SREBP_CIS: Attagene CIS-FACTORIAL HepG2 Assay for human Sterol Regulatory Element Binding (SREBP) (AID 2282962); conditions: HepG2 Attagene cis-factorial SREBP reporter, mRNA; actives raise or lower the signal
Procedure, shortened: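 Readout: fluorescent reporter-transcript peaks resolved by capillary electrophoresis after RT-PCR. Cells were human HepG2 carrying transfected cis-promoter reporter constructs, dosed for 24 h. Gain or loss of signal was fitted against DMSO controls.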

[18] = target: Signal transducer and activator of transcription 3 (Homo sapiens) (UniProt P40763); assay: ATG_STAT3_CIS: Attagene CIS-FACTORIAL HepG2 Assay for human Signal Transducer and Activator of Transcription 3 (STAT3) (AID 2282963); conditions: HepG2, Attagene cis-factorial STAT3 reporter transcription; actives raise or lower the signal
Procedure, shortened: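 Readout is reporter transcript quantified by RT-PCR and capillary electrophoresis, with 6-FAM primer extension and HpaI digestion. Total RNA is taken 24 h after dosing transiently transfected HepG2 carrying cis-regulated reporter units. Bidirectional fit against DMSO.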

[19] = ATG_TA_CIS: Attagene CIS-FACTORIAL HepG2 Assay for human TA Basal Promoter (AID 2282964); conditions: HepG2 Attagene CIS-factorial TA basal promoter reporter; actives raise or lower the signal
Procedure, shortened: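 Background-control readout: TA basal promoter reporter mRNA, fitted in both directions relative to DMSO. Measured by RT-PCR and capillary electrophoresis 24 hours after treating HepG2 human liver cells transiently carrying multiplexed cis-regulated reporter constructs.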

[20] = ATG_PPRE_CIS: Attagene CIS-FACTORIAL HepG2 Assay for human Peroxisome Proliferator-activated Response Element (PPRE) (AID 2282958); conditions: HepG2 PPRE cis-element reporter, Attagene transcription factor profiling; actives raise or lower the signal
Procedure, shortened: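 HepG2, transient MRTU transfection (cis promoter elements, endogenous TFs). 24 h dosing. RNA → oligo(dT) RT → PCR → 6-FAM primer extension → HpaI digest → CE. Bidirectional fit vs DMSO.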

Measured: AC50

Signal transducer and activator of transcription 3 (Homo sapiens), sequence (P40763 whole entry, looked up): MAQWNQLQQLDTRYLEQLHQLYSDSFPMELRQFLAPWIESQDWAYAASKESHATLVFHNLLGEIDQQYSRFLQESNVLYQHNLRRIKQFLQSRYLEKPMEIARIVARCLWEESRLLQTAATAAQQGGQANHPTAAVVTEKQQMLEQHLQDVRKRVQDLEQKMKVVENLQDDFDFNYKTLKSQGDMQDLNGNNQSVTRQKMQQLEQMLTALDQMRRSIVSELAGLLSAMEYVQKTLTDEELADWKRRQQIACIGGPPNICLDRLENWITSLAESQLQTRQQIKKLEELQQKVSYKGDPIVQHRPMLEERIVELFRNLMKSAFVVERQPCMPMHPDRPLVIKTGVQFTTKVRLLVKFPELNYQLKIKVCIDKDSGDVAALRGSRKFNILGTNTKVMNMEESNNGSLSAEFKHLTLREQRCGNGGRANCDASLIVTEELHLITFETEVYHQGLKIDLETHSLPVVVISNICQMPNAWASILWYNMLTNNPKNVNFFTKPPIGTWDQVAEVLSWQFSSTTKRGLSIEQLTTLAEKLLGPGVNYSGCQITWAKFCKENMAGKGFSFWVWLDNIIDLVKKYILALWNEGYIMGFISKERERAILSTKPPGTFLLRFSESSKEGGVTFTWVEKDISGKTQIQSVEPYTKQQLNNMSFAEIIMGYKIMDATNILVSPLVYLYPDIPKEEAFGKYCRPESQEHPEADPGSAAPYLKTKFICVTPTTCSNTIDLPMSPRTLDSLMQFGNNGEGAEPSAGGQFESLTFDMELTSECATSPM
Hepatocyte nuclear factor 6 (Homo sapiens), sequence (Q9UBC0 whole entry, looked up, the tested form may be a part): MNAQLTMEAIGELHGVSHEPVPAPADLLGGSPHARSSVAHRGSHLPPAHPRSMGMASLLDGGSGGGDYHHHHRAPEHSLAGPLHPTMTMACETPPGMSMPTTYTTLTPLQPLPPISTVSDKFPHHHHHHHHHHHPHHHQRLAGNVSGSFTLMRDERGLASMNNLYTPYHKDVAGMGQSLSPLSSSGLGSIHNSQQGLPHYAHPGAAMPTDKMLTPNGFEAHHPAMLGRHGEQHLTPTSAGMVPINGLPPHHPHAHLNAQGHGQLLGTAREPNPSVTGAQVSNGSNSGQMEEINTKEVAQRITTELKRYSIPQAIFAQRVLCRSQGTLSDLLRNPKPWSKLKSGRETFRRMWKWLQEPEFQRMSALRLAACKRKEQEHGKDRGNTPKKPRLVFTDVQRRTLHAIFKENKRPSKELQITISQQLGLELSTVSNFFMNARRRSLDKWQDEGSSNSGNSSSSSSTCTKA
Hypoxia-inducible factor 1-alpha (Homo sapiens), sequence (Q16665 whole entry, looked up, the tested form may be a part): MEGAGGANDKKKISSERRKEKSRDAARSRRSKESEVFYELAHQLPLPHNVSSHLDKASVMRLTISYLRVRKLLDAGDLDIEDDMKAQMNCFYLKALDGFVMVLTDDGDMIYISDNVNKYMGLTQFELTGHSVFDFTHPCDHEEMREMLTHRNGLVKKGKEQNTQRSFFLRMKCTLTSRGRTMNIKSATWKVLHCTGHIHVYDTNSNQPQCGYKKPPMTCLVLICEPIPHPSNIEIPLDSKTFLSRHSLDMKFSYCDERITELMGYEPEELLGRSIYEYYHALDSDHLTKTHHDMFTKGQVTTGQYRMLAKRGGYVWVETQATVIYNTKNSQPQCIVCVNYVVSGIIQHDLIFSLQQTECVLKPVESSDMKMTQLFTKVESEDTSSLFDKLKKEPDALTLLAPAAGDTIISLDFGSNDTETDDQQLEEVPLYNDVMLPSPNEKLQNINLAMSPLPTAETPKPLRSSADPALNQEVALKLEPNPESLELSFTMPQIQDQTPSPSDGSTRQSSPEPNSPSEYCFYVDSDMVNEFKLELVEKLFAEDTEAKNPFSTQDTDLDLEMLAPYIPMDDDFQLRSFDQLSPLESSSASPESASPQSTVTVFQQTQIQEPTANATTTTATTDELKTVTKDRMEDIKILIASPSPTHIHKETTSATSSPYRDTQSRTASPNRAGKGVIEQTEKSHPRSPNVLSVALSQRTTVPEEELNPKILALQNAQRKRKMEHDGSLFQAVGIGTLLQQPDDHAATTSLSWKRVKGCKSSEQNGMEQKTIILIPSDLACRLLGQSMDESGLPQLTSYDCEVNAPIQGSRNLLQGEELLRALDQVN
Transcription factor Sp1 (Homo sapiens), sequence (P08047 whole entry, looked up): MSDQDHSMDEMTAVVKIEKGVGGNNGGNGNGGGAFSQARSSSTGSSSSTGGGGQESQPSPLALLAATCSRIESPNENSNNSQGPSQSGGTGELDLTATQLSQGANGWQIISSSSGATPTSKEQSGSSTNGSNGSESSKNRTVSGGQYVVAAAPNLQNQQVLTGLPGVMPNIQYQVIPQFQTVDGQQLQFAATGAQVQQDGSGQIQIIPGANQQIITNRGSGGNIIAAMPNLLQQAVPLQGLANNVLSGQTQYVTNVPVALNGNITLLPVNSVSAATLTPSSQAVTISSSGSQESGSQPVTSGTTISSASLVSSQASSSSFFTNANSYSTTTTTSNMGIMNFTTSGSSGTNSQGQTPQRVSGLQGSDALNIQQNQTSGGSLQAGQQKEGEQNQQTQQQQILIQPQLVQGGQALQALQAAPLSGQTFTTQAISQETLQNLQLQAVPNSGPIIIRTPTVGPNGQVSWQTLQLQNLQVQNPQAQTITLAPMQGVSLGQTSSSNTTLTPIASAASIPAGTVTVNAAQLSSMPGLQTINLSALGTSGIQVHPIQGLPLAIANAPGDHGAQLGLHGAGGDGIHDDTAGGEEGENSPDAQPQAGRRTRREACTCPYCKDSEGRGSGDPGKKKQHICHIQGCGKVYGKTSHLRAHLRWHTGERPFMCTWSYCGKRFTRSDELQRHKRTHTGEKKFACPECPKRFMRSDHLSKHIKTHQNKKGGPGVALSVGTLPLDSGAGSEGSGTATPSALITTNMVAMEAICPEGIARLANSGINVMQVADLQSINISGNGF
Heat shock factor protein 1 (Homo sapiens), sequence (Q00613 whole entry, looked up): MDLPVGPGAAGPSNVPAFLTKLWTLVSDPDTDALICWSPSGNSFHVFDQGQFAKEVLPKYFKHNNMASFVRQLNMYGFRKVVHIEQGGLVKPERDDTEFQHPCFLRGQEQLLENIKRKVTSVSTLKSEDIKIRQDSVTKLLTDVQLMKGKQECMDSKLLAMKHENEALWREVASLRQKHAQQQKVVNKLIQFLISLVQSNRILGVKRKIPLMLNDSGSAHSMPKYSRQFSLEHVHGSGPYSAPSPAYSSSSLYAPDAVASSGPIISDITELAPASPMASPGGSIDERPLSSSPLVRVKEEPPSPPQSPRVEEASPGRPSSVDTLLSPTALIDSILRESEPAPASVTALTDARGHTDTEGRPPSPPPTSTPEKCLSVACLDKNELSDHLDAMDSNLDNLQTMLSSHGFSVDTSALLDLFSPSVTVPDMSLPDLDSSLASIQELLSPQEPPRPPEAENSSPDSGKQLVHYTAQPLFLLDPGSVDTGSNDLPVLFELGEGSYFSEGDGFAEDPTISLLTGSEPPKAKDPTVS
Paired box protein Pax-6 (Homo sapiens), sequence (P26367 whole entry, looked up): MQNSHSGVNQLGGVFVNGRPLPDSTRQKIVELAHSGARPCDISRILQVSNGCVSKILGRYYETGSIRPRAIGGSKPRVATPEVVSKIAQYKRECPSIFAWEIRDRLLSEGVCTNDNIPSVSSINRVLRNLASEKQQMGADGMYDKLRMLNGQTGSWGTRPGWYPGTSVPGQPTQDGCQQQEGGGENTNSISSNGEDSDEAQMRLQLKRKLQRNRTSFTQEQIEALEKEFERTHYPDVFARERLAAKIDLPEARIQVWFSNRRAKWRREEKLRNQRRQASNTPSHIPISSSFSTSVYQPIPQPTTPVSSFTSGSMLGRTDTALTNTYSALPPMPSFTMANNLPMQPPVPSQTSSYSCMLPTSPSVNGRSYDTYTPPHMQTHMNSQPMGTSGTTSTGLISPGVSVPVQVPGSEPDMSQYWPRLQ
Bile acid receptor (Homo sapiens), sequence (Q96RI1 whole entry, looked up): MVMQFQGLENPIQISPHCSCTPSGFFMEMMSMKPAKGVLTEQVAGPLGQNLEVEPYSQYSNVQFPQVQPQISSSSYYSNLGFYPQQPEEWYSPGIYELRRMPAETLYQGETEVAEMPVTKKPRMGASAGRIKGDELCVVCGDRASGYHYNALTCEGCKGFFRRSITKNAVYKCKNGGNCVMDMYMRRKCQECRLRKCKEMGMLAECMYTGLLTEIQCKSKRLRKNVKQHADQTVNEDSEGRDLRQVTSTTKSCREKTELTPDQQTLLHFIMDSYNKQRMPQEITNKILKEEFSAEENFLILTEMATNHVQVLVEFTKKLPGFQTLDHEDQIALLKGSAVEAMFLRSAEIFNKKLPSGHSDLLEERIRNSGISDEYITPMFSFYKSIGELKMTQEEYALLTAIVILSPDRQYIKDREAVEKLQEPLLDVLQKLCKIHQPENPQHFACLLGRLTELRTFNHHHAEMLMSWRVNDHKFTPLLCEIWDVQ

CCCCNC(=S)NCCCC
inactive: [1] | [2] | [3] | [4] | [5] | [6] | [7] | [8] | [9] | [10] | [11] | [12] | [14] | [15] | [16] | [17] | [18] | [19]
active: [13] 38 µM

CC=CC(=O)OCC(C)C
inactive: [1] | [2] | [3] | [4] | [5] | [6] | [7] | [8] | [9] | [10] | [12] | [13] | [20] | [14] | [15] | [16] | [17] | [18] | [19]

C=CCNCC=C
inactive: [1] | [2] | [3] | [4] | [5] | [6] | [8] | [9] | [10] | [12] | [15] | [16] | [17] | [18] | [19]
active: [7] 28.3 µM | [13] 52.1 µM

CCOB(OCC)OCC
inactive: [1] | [2] | [3] | [4] | [5] | [6] | [7] | [8] | [9] | [10] | [12] | [13] | [20] | [14] | [15] | [16] | [17] | [19]

[Cl][Sc]([Cl])[Cl]
inactive: [1] | [2] | [3] | [4] | [5] | [6] | [7] | [8] | [9] | [10] | [12] | [13] | [15] | [16] | [17] | [18] | [19]

CCCCCCCCCCCCCc1ccccc1
inactive: [1] | [2] | [3] | [4] | [5] | [6] | [7] | [8] | [9] | [10] | [13] | [14] | [16] | [17] | [18] | [19]

CC(=O)OC1CCCCC1
inactive: [1] | [2] | [3] | [4] | [5] | [6] | [7] | [8] | [9] | [10] | [12] | [13] | [20] | [14] | [15] | [16] | [17] | [18] | [19]
